# Screens: PubChem BioAssay, National Center for Advancing Translational Sciences (NCATS)
# This is a sample that favours compounds with a hit; in the whole collection about 3% have one here.
# OvCa metastasis – Primary qHTS assay for Inhibitors of ovarian cancer metastasis using an organotypic tumor microenvironment (TME) model | Potency, µM (titrated, usually from 45.8 µM), for inactives: top-dose activity change, negative = inhibition, actives largely listed as inhibitors | 0.1% of 46,000 active | SKOV3ip1-GFP adhesion/invasion on 3D omental model, fluorescence;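 further: plate controls were DMSO wells for no effect and tomatine positive control wells for full effect; nearly all actives have a fitted effect of over 65% in size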
#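 qHTS, 4-pt dose (0.36-46 umol/L); SKOV3ip1-GFP, 1,200 cells/well, no FBS; primary omental fibroblast/mesothelial co-culture 48 h pre-grown; 2 h RT + 16 h 37 C; PBS wash, 4% PFA; GFP count 488/509 nm.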
# PMP22 txn prim – Cell-based coincidence reporter assay to measure PMP22 gene transcription in S16 Pmp22-F2sN cells - Primary screen; Potency, µM (top dose mostly 57.5 µM), for inactives: top-dose activity change, negative = inhibition, most hits filed as inhibitors; 2% of 43,000 active; S16 Pmp22-F2sN Schwann cells, FLuc/NLuc coincidence luminescence, 24 h; active means clear falling dose curves in both reporters; inconclusive means both reporters move, but less clearly or upward; inactive means either reporter flat; the % is the NLuc reporter signal
#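 Reporter cells (S16 Pmp22-F2sN, 500–1,000 per well) exposed to compounds for 24 h, 37C, 5% CO2; lysis with FLuc read after 10 min, then Stop&Glo and NLuc read after 10 min.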
# S16 viability – Cell viability qHTS assay in S16 Pmp22-F2sN cells. S16 Pmp22-F2sN Schwann cells viability, CellTiter-Glo, 24 h. Potency, µM (highest dose often 57.5 µM), for inactives: top-dose activity change, negative = cytotoxicity, usual class: cytotoxic. 0.48% of 43,000 active; further: nearly all actives have a fitted effect of over 65% in size
#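 Used to flag compounds lowering reporter output through toxicity, this quantitative HTS measures ATP-based CellTiter-Glo luminescence in S16 Pmp22-F2sN Schwann cells after 24 h compound exposure at 37C.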
# p53null 39C tox – qHTS Screen for Compounds that Selectively Target Cancer Cells with p53 Mutations: Cytotoxicity of p53 Null Cells at the Nonpermissive Temperature | H1299 p53-null (neo) cells, 39C, ATPlite viability, 24 h | Potency, µM (doses to about 46.1 µM), for the others: at the highest dose activity, negative = cell killing, most hits filed as cytotoxic | 0.97% of 55,000 active;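 further: 0% = DMSO only and -100% = full killing by 100 µM tamoxifen; nearly all actives have a fitted effect of over 50% in size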
#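 Following overnight plating at 37C (600 cells/well), H1299-neo or H1299-p53A138V cells are dosed up to 46 uM. Incubation lasts 24 hr at 39C before ATP detection.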
# pS6 MEF inh – Acumen qHTS Assay for Inhibitors of the mTORC1 Signaling Pathway in MEF (Tsc2-/-, p53-/-) Cells: Sytravon; AID 493208, 2011; Tsc2-/- p53-/- MEF, phospho-rpS6 immunofluorescence/PI, 24 h; Potency, µM (doses to about 38.3 µM), without a hit: at the top dose activity change, negative = inhibition, usual class: inhibitors; 0.78% of 44,000 active;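 further: plate controls were DMSO for no effect and rapamycin for full effect; nearly all actives have a fitted effect of over 50% in size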
#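 Plate MEFs (Tsc2-/-, p53-/-, empty vector) in DMEM/10% FBS; after 24 h add compound, incubate 24 h at 37 degree Celsius; fix in PFA/TX-100, block, stain phospho-rpS6 and 10 uM PI; scan at 488 nm; report % positive cells.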
# p53null 32C kill – qHTS Screen for Compounds that Selectively Target Cancer Cells with p53 Mutations: Cytotoxicity of p53 Null Cells at the Permissive Temperature | H1299-neo p53 null cells, ATP luminescence, 24 h, 32C | 0.62% of 55,000 active | Potency, µM (series often up to 46.1 µM), without a hit: top-dose activity change, negative = cytotoxicity, usual class: cytotoxic | AID 903, 2007;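 further: 0% = DMSO only and -100% = full killing by 100 µM tamoxifen; nearly all actives have a fitted effect of over 55% in size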
#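 Luminescent ATP readout gave cell viability of p53-null H1299-neo cells after a 24 h compound exposure at the permissive 32C. Titrations ran up to 46 uM, and AC50s were fitted with the standard Hill equation.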
# Active calls of the source: *; i = inactive; u = inconclusive; x = no result shown. Unless noted, the call rests on the fitted dose curve; in most records, active means well fitted curve in the direction sought with a large enough effect; inconclusive means small, poorly fitted or top-dose-only effect, or another doubt; inactive means no such curve, though single readings can be large; an effect the other way counts as inactive or inconclusive. Unless noted, on the % scale 0 is the no-effect control and ±100 the full control effect; potency means the concentration at half of the fitted maximal effect.
SMILES,OvCa metastasis,PMP22 txn prim,S16 viability,p53null 39C tox,pS6 MEF inh,p53null 32C kill
COc1cc(-c2nc3ncccn3c2Nc2ccc(C)cc2C)ccc1O,-16%,5%,u,-16%,15µM*,17%
Clc1ccc(C(c2ccccc2)c2c[nH]c3ccccc23)s1 (stereo not given),6%,u,27%,-9%,u,7%
Cc1ccc(C2c3c(-c4cc(C)ccc4O)n[nH]c3C(=O)N2Cc2ccco2)cc1 (stereo not given),u,u,u,u,u,18µM*
N=c1n(CCO)c2ccccc2n1CCOc1ccc(F)cc1,3%,x,x,-3%,u,-2%
N#CC(=C(O)c1ccc(Cl)cc1Cl)c1nc2cc(Cl)ccc2c(=O)[nH]1,-7%,x,x,x,x,x
CCCCS(=O)(=O)c1oc(-c2ccc(F)cc2)nc1S(=O)(=O)c1ccc(C)cc1,-8%,8.4µM*,u,u,4.1µM*,16µM*
O=C(NC1CC1)c1cccc(-c2ccc3c(NC(=O)C4CC4)n[nH]c3c2)c1,-25%,x,x,x,x,x
COc1ccc(C)cc1NC(=O)C(Cc1ccccc1)NS(=O)(=O)c1ccc(Br)s1 (stereo not given),u,u,1%,u,6.6µM*,-4%
COC(=O)c1c(SCC(=O)Nc2ccccc2C(F)(F)F)[nH]c2ccc(Cl)cc2c1=O,5%,-10%,14%,6.3µM*,-3%,-25%
COc1cc(F)c(C(C)C)cc1-c1ccc(C(F)(F)F)cc1CN1C(=O)O[C@H](c2cc(C(F)(F)F)cc(C(F)(F)F)c2)[C@@H]1C,-14%,x,x,x,x,x
COc1cc2c(cc1OC)CN(CCc1ccc(NC(=O)c3cc(OC)c(OC)cc3NC(=O)c3cnc4ccccc4c3)cc1)CC2,14%,x,x,x,x,x
COc1ncc(-c2ccc3nccc(-c4ccnnc4)c3c2)cc1NS(=O)(=O)c1ccc(F)cc1F,4%,x,x,x,x,x
O=C(Nc1ccc2nc(-c3ccco3)[nH]c2c1)c1cccs1,x,x,x,10µM*,x,7.1µM*
COc1cc(C(=O)Nc2nc3c(s2)Cc2c(Br)ccc(OC)c2-3)cc(OC)c1OC,0%,u,25µM*,-26%,0%,-23%
N#CC(=C1Nc2ccccc2S1)c1ccnc(OCc2ccc(CN3CCOCC3)cc2)n1,-5%,x,x,x,x,x
COc1ccccc1Nc1c2c(nc3ccc(NC(=O)c4cccc(OC)c4OC)cc13)CCCC2,u,u,u,14%,16µM*,-22%
Cc1ccc(OC(=O)c2cc(-c3ccc4c(c3)OCCO4)on2)cc1C,i,5%,u,25µM*,-1%,u
O=C(NOCC(O)CO)c1cc(Br)c(F)c(F)c1Nc1ccc(I)cc1F (stereo not given),6%,x,x,x,x,x
O=S(=O)(NCC(c1cccs1)S(=O)(=O)c1ccccc1)c1ccc(F)cc1 (stereo not given),-13%,u,20µM*,23%,-2%,3%
Cn1cc(C(=O)O)c(=O)c2cc(S(=O)(=O)N3CCOCC3)ccc21,-6%,u,14µM*,4%,0%,-4%
Cc1ccn2c(Nc3ccc(C(C)C)cc3)c(-c3cccnc3)nc2c1,0%,u,u,21%,-2%,34%
CCOc1ccc(-c2cccc(NS(=O)(=O)c3ccc(C)s3)c2)nn1,3%,-3%,-1%,-3%,0%,-1%
CCOCc1cc(CN2CCN(c3cccc(C(F)(F)F)c3)CC2)c(O)c2ncccc12,-13%,4.5µM*,u,u,u,u
COc1ccc(C2=NC(C)(C)N(CC(=O)Nc3cc(OC)cc(OC)c3)C2=O)cc1,-5%,-11%,1%,-5%,-10%,5%
CCCc1nn2c(C)c(-c3ccccc3)nc2s1,3%,u,4%,10µM*,-3%,7.9µM*
SMILES,OvCa metastasis,PMP22 txn prim,S16 viability,p53null 39C tox,pS6 MEF inh,p53null 32C kill
C[C@@H](Oc1cc(-n2cnc3ccc(CN4CCN(C)CC4)cc32)sc1C(N)=O)c1ccccc1C(F)(F)F,1%,x,x,x,x,x
COc1ccc(CNC(=O)c2ccc3nc(C(C)C)oc3c2)cc1OC,i,u,28µM*,1%,0%,-2%
O=C(Nc1cc(Cl)cc(Cl)c1)c1ccc(F)c(S(=O)(=O)NC2CCCCC2)c1,-8%,u,-10%,20µM*,u,u
C=C1C(=CC=C2CCCC3(C)[C@@H]([C@H](C)C=CC=CC(O)(CC)CC)CC[C@@H]23)C[C@@H](O)C[C@@H]1O (stereo not given in full),4%,x,x,x,x,x
CC(C)(C)C(=O)Nc1ccc(-c2nc3ccccc3s2)cc1,u,-4%,0%,0.63µM*,3%,0.5µM*
Cn1cc(CN(C(=O)Nc2ccc(Cl)c(Cl)c2)C2CCCCC2)c2ccccc21,i,-85%,20%,8%,-9%,4%
O=c1ncn2nc(Sc3ccc(F)cc3F)ccc2c1-c1c(Cl)cccc1Cl,-7%,x,x,x,x,x
CC1=C(C(=O)Nc2cc3cn[nH]c3cc2F)C(c2ccc(Cl)cc2F)N=C(c2ccnc(Cl)c2)N1 (stereo not given),17%,x,x,x,x,x
O=C(O)[C@H]1O[C@H](Oc2cc3oc(-c4ccccc4)cc(=O)c3c(O)c2O)[C@H](O)[C@@H](O)[C@H]1O,3%,x,x,x,x,x
Cc1ccc2nc(-c3cccc(N)c3)[nH]c2c1,x,x,x,u,x,13µM*
CCCCc1ccc(C(=O)Nc2ccc3nc(N4CCN(CC)CC4)cc(C)c3c2)cc1,-7%,u,u,-14%,2.1µM*,1%
